Reference: PubChem BioAssay AID460 (PCMD, 2006)
Hit rate of the full screen: of about 58,000 compounds, about 100 (0.17%) were called active. This excerpt belongs to a sample that is enriched for actives. Values without a mark were called inactive. Cut-off read from the data, not from the text of the source: active = inhibition above about 45%; inactive = the rest. Where a SMILES comes first, the peptide text is derived from it. The star is where a group is joined. Bz = O=C(c1ccccc1)*

Biological target: Procathepsin L (Homo sapiens) (UniProt P07711)
Assay: blockers of CTSL protease activity – biochemical (AID 460);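 note: 0% = enzyme with no compound and 100% = no enzyme blank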
Conditions: purified cathepsin L, fluorogenic substrate, fluorescence; hits give high values;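 tested at 10 µM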

Procathepsin L (Homo sapiens), sequence (P07711 114-288 limits assumed): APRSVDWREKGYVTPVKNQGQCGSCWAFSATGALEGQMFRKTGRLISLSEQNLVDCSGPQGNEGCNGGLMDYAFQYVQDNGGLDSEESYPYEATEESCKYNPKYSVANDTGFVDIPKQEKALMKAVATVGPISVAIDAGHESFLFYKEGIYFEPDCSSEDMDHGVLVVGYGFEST
Procathepsin L (Homo sapiens), sequence (P07711 292-333 limits assumed): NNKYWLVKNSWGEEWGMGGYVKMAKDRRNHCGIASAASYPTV

SMILES | inhibition
CCC(C)n1[nH]c(=O)c2c(C)cc(C)nc21 (configuration not stated) | 12.4%
CCCC(C(=O)NCc1ccco1)N(C(=O)CNS(=O)(=O)c1ccccc1)C1CCCC1 (configuration not stated) | 10.1%
CC(C)CCNC(=O)CN(C(=O)Cn1nnc(-c2ccc(F)cc2)n1)C1CCCC1 | 12.4%
Nc1ccc(SCCN2C(=O)c3ccccc3C2=O)cc1 | 7.88%
Fc1ccccc1OCCCCn1cncn1 | -6.79%
COC(=O)c1cc(S(=O)(=O)NC2CCN(Cc3ccccc3)CC2)cn1C | -7.14%
Fc1c(F)c(C(F)(F)F)c(F)c(F)c1N1CCN(c2ccc3nnc(C(F)(F)F)n3n2)CC1 | -17%
CCN(CC(=O)Nc1ccc2c(c1)OCCO2)Cc1cc(=O)oc2cc(C)c(C)cc12 | 0.7%
CCC(=O)Nc1ccc(C(=O)CSc2nnc(CNc3ccc(Cl)cc3)o2)cc1OC | 9.8%
CC(C)Cc1nc(N2CCOCC2)c(C#N)c2c1CCC2 | -1.22%
COC(=O)C(C)C1Sc2ccccc2NC1=O (configuration not stated) | -1.59%
N#CNC1=NCN(CCc2ccccc2)CN1 | 17.9%
Cc1ccc(C(=O)Nc2ccc3c(c2)OCO3)cc1S(=O)(=O)N1CCCCC1 | 41.8%
Cc1cc2cc(CNC(=O)c3ccc(S(=O)(=O)N4CCOCC4)cc3)ccc2[nH]1 | 4.06%
CCn1cc(C(=O)NCc2ccc(OC)cc2OC)c(=O)c2ccc(C)nc21 | -0.88%
Cc1ccccc1-c1ccc(Nc2ccc(C(=O)N3CCOCC3)cc2)nn1 | -0.35%
NS(=O)(=O)c1ccc(CCNC(=O)Nc2ccc(Cl)cc2)cc1 | 0.5%
O=C(CCCC(=O)N(CC(=O)NC1CCCC1)Cc1ccccc1Cl)Nc1ccccn1 | 9.21%
CN1CCN(S(=O)(=O)c2ccc3[nH]cc(C(=O)O)c(=O)c3c2)CC1 | -3.14%
CCOc1cccc(C(=O)Nc2cccnc2)c1 | -6.37%
CCCCOc1ccc(-c2ncc(C(=O)OCC)c(N)n2)cc1 | 4.53%
CC(C)c1ccc(NS(=O)(=O)c2cn(C)c(=O)n(C)c2=O)cc1 | 12.5%
C[N+](C)(C)CCNC(=O)c1c(O)c2c([nH]c1=O)CCCC2 | 8.42%
c1ccc(-c2noc(-c3cccs3)n2)nc1 | 0.38%
CC(=O)N1C(=O)C2(Nc3ccccc3N2)c2ccccc21 | 1.65%

SMILES | inhibition
c1ccc2c(c1)OCC(CNc1ncnc3nc[nH]c13)O2 (configuration not stated) | 81.5% (active)
c1ccc(-c2cn3cccnc3n2)cc1 | -283%
CCOc1cc(/C=N/O)cc(Br)c1OC | 2.18%
CC1(C)Oc2ccc3ccc(=O)oc3c2/C(=C/NCCO)C1=O | 14.3%
CC(C)n1c(C(O)c2ccccc2)nc2ccccc21 (configuration not stated) | 2.15%
CCCC1CC(C)(C(=O)Cn2[nH]c(=O)ccc2=O)OC1=O (configuration not stated) | 3.89%
C=CCn1c(COc2ccccc2F)nnc1SCC(=O)N1CC(=O)Nc2ccccc21 | 2.58%
N#Cc1c(N)n(CCOC(=O)c2ccc(Cl)cc2)c2nc3ccccc3nc12 | -4.03%
CCOC(=O)C(CCOc1cccc(CC)c1)C(=O)OCC | 20.3%
CC(NC(=O)Nc1ccccc1)c1ccccc1 (configuration not stated) | 1.63%
O=C(NC12CC3CC(CC(C3)C1)C2)N1CCCC(CO)C1 (configuration not stated) | 2.74%
O=c1cccc(-c2ccc(Br)cc2)o1 | 11.7%
Cc1ccc(OCC(O)CN2CCN(CC(O)COc3ccc(C)cc3Cl)CC2)c(Cl)c1 (configuration not stated) | 24.6%
Cc1cnc(C(=O)OCC(=O)Nc2ccc(Cl)cc2Cl)cn1 | -0.6%
O=c1cc(Cn2nnc(-c3ccc(Cl)cc3)n2)nc2sccn12 | 18.2%
Cc1cc(C(F)(F)F)nn1-c1nc(-c2ccco2)cc(C(F)(F)F)n1 | 1.46%
Cc1ccc(C)c(N(CC(=O)NCc2ccco2)C(=O)CCC(=O)Nc2ccccn2)c1 | -0.88%
COc1ccc(N2CCN(CCNC(=O)CCN3C(=O)COc4ccccc43)CC2)cc1 | 104% (active)
CCCC(=O)N1c2ccccc2NC2=C(C(=O)CCC2)C1c1ccc(F)cc1 (configuration not stated) | 3.55%
COC(=O)c1c(NC(=O)c2cccs2)sc2c1CCCC2 | -9.15%
O=C(NC(Cc1ccccc1)C(=O)N1CCCC1C(=O)O)c1ccccc1 (stereo not drawn) (Bz-Phe-Pro-OH; configuration not given here) | 17.6%
Cc1ccc(C2CC(=O)NC(SCC(=O)OCc3ccccc3)=C2C#N)o1 (configuration not stated) | 1.51%
CCOC(=O)C(CC)Sc1ncnc2c1nnn2-c1ccc(F)cc1 (configuration not stated) | 7.22%
CCOc1ccccc1C1NC(=O)NC(C)=C1C(=O)OCc1ccco1 (configuration not stated) | 16.9%
CCOC(=O)c1[nH]c2ccc(C)cc2c1N=C(C)N(C)C | 0.54%

SMILES | inhibition
CCCCC(CC)C(=O)Nc1ccc(Cl)cn1 (configuration not stated) | 1.2%
Cc1nnc(SCC(=O)N(C(C)C)C(C)C)nc1C | 6.66%
CC12COC3(C(=O)Nc4ccc(Cl)cn4)CC1CCC32C (configuration not stated) | 11.5%
COc1ccc(C(=O)NCCc2ccc(S(N)(=O)=O)cc2)cc1OC | 15.1%
CC(=O)N1CC2(C)CN(C(C)=O)CC(C)(C1)C2=O | -7.32%
O=C(Nn1cc(C(=O)N2CCN(c3ccccc3F)CC2)c2ccccc2c1=O)c1cnccn1 | -5.99%
COc1ccc(OC)c(S(=O)(=O)N(C)CC(=O)N2CCN(c3ccccc3)CC2)c1 | -0.18%
N#CC(C(=O)c1ccc(S(=O)(=O)N2CCCCCC2)cc1)c1nc2ccccc2[nH]1 (configuration not stated) | -6.58%
CC(=O)Oc1cc2c(C(=O)NCCN3CCOCC3)c(C)oc2c2ccccc12 | -9.79%
CC1=NC2(CCCc3c2no[n+]3[O-])N(O)C1(C)C (configuration not stated) | 1.32%
O=C(c1ccccc1)c1ccc2nc(N3CCCCC3)c3nncn3c2c1 | -3.17%
CC(C)CCNC(=O)C1CCCN(S(=O)(=O)c2ccc(F)cc2)C1 (configuration not stated) | 9.49%
CCS(=O)(=O)N1CCN(C(=O)c2cccs2)CC1 | 3.99%
C=CCNC(=O)c1ccc(C)c(Br)c1 | 21.6%
c1ccc2[nH]c(-c3nc4ccccc4[nH]3)nc2c1 | 3.52%
CC(=O)Oc1ccc2c(C)c(CC(C)O)c(=O)oc2c1 (configuration not stated) | -70.3%
COCCn1c(=O)[nH]c2cc(C(=O)NCc3cccnc3)ccc2c1=O | 1.59%
COC(=O)C1=C(C)N(C)C(C)=C(C(=O)OC)C1c1cccc(Br)c1 | 10.9%
COc1ccc(NC(=O)CN2CCN(S(=O)(=O)c3ccc(F)cc3)CC2)cc1Cl | 20.1%
CN(C(=O)C1CCOC1)c1nnc(-c2cccnc2)s1 (configuration not stated) | 49.5% (active)
CCC(=O)Nc1nc(OC)cc(OC)n1 | -4.97%
CCCC(=O)C1=C(N(C)c2ccccc2)CC(C)(C)C(C(=O)OC)C1=O (configuration not stated) | -1.31%
Cc1c(C(=O)N2CC(C)OC(C)C2)sc2nc(-c3ccccc3)cn12 (configuration not stated) | 23%
NC(=O)c1ccsc1NC(=O)c1ccco1 | 3.89%
O=C(CCN1C(=O)COc2ccccc21)NCCCN1CCN(c2ccc(F)cc2)CC1 | 5.08%

SMILES | inhibition
COc1ccc(-c2nnn(Cc3nc(N)nc(N4CCCCC4)n3)n2)cc1 | -3.62%
O=C(/C(=N\O)n1cncn1)c1ccc(Br)cc1Br | 5.57%
Cc1ccc(N2C(=O)CC(NCc3ccc4c(c3)OCO4)C2=O)cc1Cl (configuration not stated) | -2.37%
CCCN1CCN(CCCNC(=O)CN2C(=O)COc3ccccc32)CC1 | -8%
O=C(NCCCNC(=O)NC1CCCCC1)NC1CCCCC1 | 4.27%
Cc1cc(OCCN2CCCC2)ccc1C(C)C | 3.61%
CCCCCCC(=O)N(O)C1CC(=O)N(c2ccccc2)C1=O (configuration not stated) | -5.53%
Cc1cc(NC(=O)CCC2COc3ccccc3O2)no1 (configuration not stated) | 0.43%
Cn1c(/C(C#N)=C2/CCCCCN2)nc2ccccc21 | -2.23%
CSCCC(NS(=O)(=O)/C=C/c1ccccc1)C(=O)N1CCC(C)CC1 (configuration not stated) | 7.86%
COc1ccc(C2CC(c3ccccc3)Nc3ncnn32)cc1 (configuration not stated) | 20.2%
O=C(O)C1CC=CCC1C(=O)NCCc1ccccc1 (configuration not stated) | -8.83%
COc1ccc(Cn2cccc(NC(=O)Nc3ccc(C#N)cc3)c2=O)cc1 | -10.3%
CCOC(=O)CCc1c(C)c2ccc(OCc3nn[nH]n3)c(C)c2oc1=O | -20.7%
COCc1cc(C)nc(SCC(=O)Nc2cccc(C)c2)c1C#N | 10.9%
COc1ccc(OCCCON2C(=O)c3ccccc3C2=O)cc1 | -4.83%
COc1ccccc1-c1cc(C(=O)N2CCCCC2)no1 | -3.35%
O=C(NCC1CCCO1)C(C(=O)c1ccccc1)n1cc(Cl)ccc1=O (configuration not stated) | -10.2%
Cc1nc(-c2ccc(NC(=O)c3cccs3)cc2)cs1 | 6.73%
Cc1ccc(S(=O)(=O)C2(S(=O)(=O)c3ccc(C)cc3)CCCC2)cc1 | -3.77%
Cc1cccc(OCc2nnc(SCc3nc4cc(C(F)(F)F)ccc4c(=O)[nH]3)o2)c1 | -0.3%
CCN(Cc1ccccc1)C(=O)CSc1nc(C)cc2c1C(=O)OC2 | 5.38%
